Reference: PubChem BioAssay (NCATS)

These compounds were tested against Guanine nucleotide-binding protein G(i) subunit alpha-1 (Homo sapiens) (UniProt P63096) (assay: qHTS Assay for Inhibitors of RGS12 GoLoco Motif Activity (Green Fluorophore) (AID 879;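 also: 0% = labeled peptide with Gαi1 and full inhibition = labeled peptide alone without protein; negative values mean loss of peptide binding seen as reduced polarization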)). Conditions: Galphai1/FITC-RGS12 GoLoco peptide, fluorescence polarization; series mostly up to 57.1 µM; activity, negative = inhibition: at the top concentration; active = well fitted curve in the direction sought with a large enough effect; inconclusive = small, poorly fitted or top-dose-only effect, or another doubt; inactive = no such curve, though single readings can be large or run the other way.
Sequence of Guanine nucleotide-binding protein G(i) subunit alpha-1 (Homo sapiens) (P63096 whole entry, looked up): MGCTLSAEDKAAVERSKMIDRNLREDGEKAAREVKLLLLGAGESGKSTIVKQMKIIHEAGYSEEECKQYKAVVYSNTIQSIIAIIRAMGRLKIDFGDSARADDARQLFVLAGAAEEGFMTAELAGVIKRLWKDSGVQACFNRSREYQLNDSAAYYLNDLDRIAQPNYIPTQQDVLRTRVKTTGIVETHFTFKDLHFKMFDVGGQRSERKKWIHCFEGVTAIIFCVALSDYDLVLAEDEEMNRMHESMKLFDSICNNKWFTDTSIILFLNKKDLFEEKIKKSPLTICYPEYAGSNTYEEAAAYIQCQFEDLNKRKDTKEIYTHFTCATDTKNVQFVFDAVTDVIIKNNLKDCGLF
Text: Assay Overview: NIH Molecular Libraries Screening Centers Network [MLSCN] NIH Chemical Genomics Center [NCGC] MLSCN Grant: NS053754-01 Assay Provider: Siderovski, David P, University of North Carolina at Chapel Hill G-protein-coupled receptors (GPCRs) are major targets for drug discovery. The regulator of G-protein signaling (RGS)-protein family has important roles in GPCR signal transduction. RGS proteins contain a conserved RGS-box, which is often accompanied by other signaling regulatory elements. RGS proteins accelerate the deactivation of G proteins to reduce GPCR signaling; however, some also have an effector function and transmit signals. Combining GPCR agonists with RGS inhibitors should potentiate responses, and could markedly increase the agonist's regional specificity. The diversity of RGS proteins with highly localized and dynamically regulated distributions in brain makes them attractive targets for pharmacotherapy of central nervous system disorders. […] A complex of Gai1 and fluorescently labeled G-alpha-binding peptide (the "GoLoco motif") derived from RGS12 is incubated with library members. Inhibitors of the binding are detected by a decrease in the fluorescence polarization (FP) of the fluorophore. Protein was supplied by Prof. David Siderovski, University of North Carolina at Chapel Hill.
Assay Protocol: Reagents/Controls: Assay Buffer: 10 mM Tris-HCl, 150 mM NaCl, 0.1 mM GDP (prepared fresh), and 0.05% NP40 at pH 7.5. […] 10 nM FITC labeled peptide/50 nM protein in columns 1, 2, 5 - 48. Titration of unlabeled peptide control ([H][…][NH2], custom synthesized and HPLC-purified by Tufts University Core Facility) from 10 mM, then 1:2 dilution, 16-point in duplicate, pin-transferred to column 2, rows 1 to 32. Column 1 is neutral. FITC-labeled RGS12-GoLoco peptide was custom-synthesized and HPLC-purified by Michael Berne of Tufts University Assay Steps. Four uL of reagents were dispensed to 1536-well Greiner black solid-bottom plates. Compounds and controls (23 nL) were transferred via Kalypsys PinTool. The plates were incubated for 10 min at room temperature, and then read on ViewLux (Perkin-Elmer) High-throughput CCD imager using FITC polarization filter sets for the fluorescein-labeled decapeptide probe.During dispense, reagent bottles were kept submerged into 4 deg C water bath and all liquid lines were covered with aluminum foil to minimize probe and protein degradation. All screening operations were performed on a Kalypsys robotic system (Kalypsys, Inc., San Diego, CA) containing one RX-130 and two RX-90 anthropomorphic robotic arms.

activity, negative = inhibition, inactive:
CCCCC#Cc1nc(N)c2ncn([C@@H]3O[C@@H](C(=O)NCC)[C@H](O)[C@@H]3O)c2n1 -22.2%
CSc1ccc2c(c1)N(CC[C@H]1CCCCN1C)c1ccccc1S2 -9.71%
O[Si@](CCCN1CCCCC1)(c1ccc(F)cc1)C1CCCCC1 -10.4%
Cn1c(=O)c2c(nc(/C=C\c3cccc(Cl)c3)n2C)n(C)c1=O -5.39%
C/C=C1\C(=O)C[C@@H]2[C@@H]3CCC4=CC(=O)CC[C@@]4(C)[C@H]3CC[C@@]12C -11.2%
c1ccc2c(c1)CCC[C@H]2C1=NCCN1 -7.15%
CCCN1C[C@@H](CSC)C[C@H]2c3cccc4[nH]cc(c34)C[C@@H]21 -20.7%
O=C1c2c(O)cc(O)cc2O[C@@H](c2ccc(O)c(O)c2)[C@H]1O -3.31%
C[C@@]12CCC(=O)C=C1CC[C@@H]1[C@@H]2[C@H](O)C[C@]2(C)[C@@H]1CC[C@]2(O)C(=O)COC(=O)CCC(=O)O -5.56%
N#C[C@@H](Cc1ccc(O)c(O)c1)C(=O)N1CCc2ccccc21 69.6%
CC(=O)[C@@]1(O)CC[C@@H]2[C@@H]3CCC4=CC(=O)CC[C@@]4(C)[C@H]3CC[C@]21C -18.5%
C=C1C(=O)O[C@@H]2[C@@H]1CC/C(C)=C\CC[C@@]1(C)O[C@H]21 -18.9%
CNC(=O)[C@@H]1O[C@@H](n2cnc3c(NCc4cccc(I)c4)ncnc32)[C@H](O)[C@@H]1O -19.3%
CCCCCCCCCCCCCCCCCC(=O)NC[C@@H](COP(=O)([O-])OCC[N+](C)(C)C)OCC 3.02%
FC(F)(F)c1cc(CO[C@@H]2CCCN[C@H]2c2ccccc2)cc(C(F)(F)F)c1 3.17%
O=c1[nH]c(=O)n([C@H]2C[C@H](O)[C@H](CO)O2)cc1/C=C\Br -22.6%
CC(=O)S[C@@H]1CC2=CC(=O)CC[C@@]2(C)[C@H]2CC[C@]3(C)[C@H](CC[C@@]34CCC(=O)O4)[C@H]12 -12.9%
O=C(O)[C@@H]1CCCN[C@H]1C(=O)O -13.7%
COc1cc2nc(N3CCN(C(=O)[C@H]4COc5ccccc5O4)CC3)nc(N)c2cc1OC -20.1%
N[C@H](Cc1ccc(F)cc1)C(=O)O -22.3%
CCCCCC[C@@H]([C@H](C)O)n1cnc2c(N)ncnc21 -14.5%
Cc1c(C)c2c(c(C)c1O)CC[C@@](C)(CN1CCN(c3cc(N4CCCC4)nc(N4CCCC4)n3)CC1)O2 -11.1%
CCCCCCCCCCCCCCCCCCNC(=O)OC[C@@H](COP(=O)([O-])OCC[n+]1ccsc1)OC -6.19%
COc1cc([C@H]2c3cc4c(cc3[C@@H](O)[C@@H]3COC(=O)[C@H]23)OCO4)cc(OC)c1OC -9.29%
C=CCN1CCc2c(cc(O)c(O)c2Br)[C@H](c2ccccc2)C1 -18.6%
O=C(O)C[C@@H]1CCCc2ccccc2[C@H]1O -12.1%
CNCC[C@H](Oc1ccccc1C)c1ccccc1 -3.02%
CCCN(CCc1ccccc1)[C@H]1CCc2c(O)cccc2C1 -21.7%
COc1cc2nc(N3CC=[N+](C(=O)c4ccco4)CC3)nc(N)c2cc1OC 2.71%
CCCCCCCCCCCCCCCCCCOC[C@@H](COP(=O)([O-])OCC[N+](C)(C)C)OC -6.35%
CN(C)CCCO[C@H]1[C@H]([C@H](O)CO)O[C@H]2OC(C)(C)O[C@@H]21 -13.5%
CN1CCN([C@@H]2Cc3ccccc3Sc3ccc(Cl)cc32)CC1 -22.1%
CC[C@]1(O)C[C@H]2CN(CCc3c([nH]c4ccccc34)[C@](C(=O)OC)(c3cc4c(cc3OC)N(C=O)[C@H]3[C@@](O)(C(=O)OC)[C@H](OC(C)=O)[C@@]5(CC)C=CCN6CC[C@]43[C@H]65)C2)C1 2.31%
N[C@H](Cc1cccc(-c2ccccc2CP(=O)(O)O)c1)C(=O)O -11.1%
CCCCCCCCCCCCCCCCCC(=O)O[C@H](CC(=O)O)C[N+](C)(C)C -10.6%
COc1ccc(NC(=O)/C=C\c2ccc(Cl)cc2)cc1 -16.4%
Clc1ccc(C(c2ccc(Cl)cc2)n2cc[n+](C[C@@H](OCc3ccc(Cl)cc3Cl)c3ccc(Cl)cc3Cl)c2)cc1 3.66%
Nc1ccn([C@@H]2O[C@@H](CO)[C@@H](O)[C@H]2O)c(=O)n1 -13.9%
OC[C@@H]1O[C@@H](n2cnc3c(Nc4ccccc4)ncnc32)[C@@H](O)[C@H]1O 9.1%
CCOC(=O)C1=C(C)NC(C)=C(C(=O)OC)[C@H]1c1cccc(Cl)c1Cl -17.1%
